ChEMBL document CHEMBL4513216, “Probing the Open Global Health Chemical Diversity Library for Multistage-Active Starting Points for Next-Generation Antimalarials” (ACS Infect Dis, 2020)
Among all 69,000 compounds or so, about 8,600 (12%) showed an effect of 50% or more. The list comes from a sample in which strong results are over-represented; it also holds similar structures and randomly drawn compounds.

Test system: Plasmodium berghei
Experiment: Screen against P. berghei liver stage (PbLuc), transformed with Luciferase, at 10uM
Type: functional, HepG2
Details: tested at 10 uM

Row | Compound | INHIBITION [%]
1 | Fc1ccc(CC2CCN(Cc3cscn3)CC2)cc1 | 68.1
2 | CCN1CC[C@]2(CN(Cc3nccs3)C[C@H]2c2ccccc2)C1=O | 13.7
3 | c1ccc(CN2CC[C@@H]3O[C@H](COCc4ccncc4)CC[C@@H]32)nc1 | 14.8
4 | Cc1cnn(CC2CCCN2C(=O)c2cc(C)nc3[nH]nc(C)c23)c1 (centres undefined) | -37.7
5 | COCCn1nc(C(=O)N(C)Cc2ccc3ccccc3c2)ccc1=O | 43.4
6 | CCOCC1COCCC12CCN(C(=O)CCOC)CC2 (centres undefined) | 8.67
7 | COCC1CN(Cc2ccc(C)o2)Cc2nnn(C)c21 (centres undefined) | -102
8 | CCC(C(=O)N(Cc1ccccn1)C1CCCCC1)n1cccn1 (centres undefined) | 72.1
9 | O=C(C1CCOCC1)N1CCc2ncc(CN3CCOCC3)n2CC1 | -3.88
10 | Cc1nnc(NCC2(c3ccccc3)CCOCC2)c(C#N)c1C | 6.67
11 | Cc1noc2nc(C3CCN(Cc4ccccn4)CC3)cc(C(F)F)c12 | 47.1
12 | Cc1cccc(C2(NC(=O)CCN3C(=O)CCC3=O)CCCC2)c1 | 28.7
13 | CCc1ncc2c(n1)CN(CC(=O)Nc1cc(C)no1)CC2 | -25.8
14 | CC(CN1CCCCCC1)NCc1cc(-c2ccco2)on1 (centres undefined) | 59.5
15 | CCOc1cc(CN(C)CCCC#N)ccc1OC(F)F | 75.2
16 | Cc1ccoc1C(=O)N1C[C@@H]2COC[C@]2(COCc2cccnc2)C1 | -34.7
17 | COCCN1CC[C@@H](O)[C@@H]1Cc1ccccc1 | 6.32
18 | O=C(Cc1ccc(F)cc1)NCCNc1cc(N2CCCC2)ncn1 | 31.7
19 | CN(CC(=O)Nc1nc2c(s1)CCC2)C(=O)c1cccs1 | -8.51
20 | COc1ccccc1CN1CC[C@H]2[C@@H](C1)[C@H](c1ccsc1)CN2C(C)=O | 24.8
21 | COCC(=O)N1CCC(c2nc3ccc(N4CCOCC4)cn3n2)CC1 | 45.2
22 | Cc1cc(C)c(CNC(=O)N(C)Cc2ccoc2)c(=O)[nH]1 | 26.5
23 | O=C(O)CCC(=O)Nc1nn(Cc2ccc(F)cc2)cc1Cl | 46.6
24 | CCc1noc(CN2CCCC(Cn3nc(C)nc3C)C2)n1 (centres undefined) | 18.2
25 | CN(C)S(=O)(=O)NC(=O)CC(c1ccccc1)C(F)(F)F (centres undefined) | 62.8
26 | Cc1ccc(S(=O)(=O)N(CC2CCOC2)C2CC2)cc1N(C)C (centres undefined) | 17.1
27 | Cc1cccc(CCC(=O)Nc2ccnn2C2CCS(=O)(=O)C2)c1 (centres undefined) | 37.1
28 | Cc1cc(F)ccc1N1CCC(N2C[C@@H](C)[C@@](C)(O)C2)CC1 | 54.4
29 | COc1cccc(C2CC(=O)Nc3nc(N4CCOCC4)sc32)c1OC (centres undefined) | 13.4
